This note sets out measurements from ChEMBL document CHEMBL4513216, “Probing the Open Global Health Chemical Diversity Library for Multistage-Active Starting Points for Next-Generation Antimalarials” (ACS Infect Dis, 2020).

The campaign covered roughly 68,000 compounds. About 2,700 (4%) showed an effect of 50% or more. What follows is part of a selection rich in strong results, with near analogues and random picks from the rest.

This test relates to Plasmodium berghei. Description: Screen against P. berghei liver stage (PbLuc), transformed with Luciferase, at 2uM. The class given is functional, HepG2. The note with it: tested at 2 uM.
In the case of `Cn1cc(C2CCCN2Cc2csc(Cc3ccccc3)n2)cn1` (configuration not stated), the INHIBITION came out at 3.48%. Consider `c1c(CN2CCCCC2)nc2n1CCNC2`, for which the INHIBITION was 60%.

For `CCNC(=O)[C@@H]1CCCN1C1(C(=O)NC)CCC1`, the INHIBITION turned out to be 10.65%.

For `NC(=O)CCn1cc(CNCCCc2ccccc2O)c2ccccc21`, the INHIBITION is 57.34%.

As to `CCOCCN1CCN(CC(=O)N2CCC2)CC1CC` (configuration not stated), the INHIBITION turned out to be 53.98%. For `CCN1CCNC(=O)C12CCN(C(=O)Cc1ccccn1)CC2`, the INHIBITION is 31.84%. The figure for `CCCOc1cc(C)ccc1NC(=O)NCCC(=O)N(C)C` is -36.17%; for `Cc1cnn(CCNCc2c(C)nn(C)c2Cl)c1` it is 56.15%.

For `COCCC1COC2(CCN(C(=O)c3ccncc3)CC2)C1` (configuration not stated), the INHIBITION came to 2.5%.

Take `CCOc1ccc(NC2CCN(C3CC3)C2=O)cn1` (configuration not stated): the INHIBITION is recorded as -13.8%. As for `Cc1cc(C(F)(F)F)nn1CCCNC(=O)C1CCN(S(C)(=O)=O)CC1`, the INHIBITION is 40.25%. On to `Cc1ccc(C(C)NCc2cn(CCC(N)=O)c3ccccc23)cc1C` (configuration not stated), for which the INHIBITION was 61.63%. As to `Cc1cc(CN(C)C2CCCN(Cc3noc(C)n3)C2)on1` (configuration not stated), the INHIBITION was -2.71%.

For the molecule `Cc1nc(CN2CCC3(C2)CN(C(=O)c2conc2C)C3)cs1`, the INHIBITION is 3.95%. The result for `CCc1cc(C(=O)N[C@@H]2CC[C@@H](N3CCOCC3)[C@@H]2O)no1` reads -49.75%. For the molecule `CCN1N=C(C(=O)N2CCCC(c3noc(C)n3)C2)CCC1=O` (configuration not stated), the INHIBITION is on record as 10.23%.

`Cc1cnn(CC2CCCN2C(=O)c2ccccc2-n2cccn2)c1` (configuration not stated): the INHIBITION was determined as 76.38%. The result for `Cc1nnc2n1CCN(Cc1c(Cl)ccc3cccnc13)C2` reads 5.28%; that for `O=C1COc2ccc(C(=O)NS(=O)(=O)c3ccccc3F)cc2N1`, 8.37%. As for `C=C(C)COc1cccc(CN(C)C(C)c2nccs2)c1` (configuration not stated), the INHIBITION stood at -10.78%.

Turning to `CN(Cc1nc(C2CC2)no1)C1CCS(=O)(=O)C1` (configuration not stated), the INHIBITION is 31.27%.

In the case of `Cn1cc(C(=O)N2CC[C@@H]3[C@@H]2CCN3Cc2ccncc2)cn1`, the INHIBITION is 70.31%.

For `CS(=O)(=O)c1ccccc1NC(=O)N[C@@H]1c2ccccc2C[C@@H]1O`, the INHIBITION is recorded as -11.32%.

In the case of `O=C(CSCC1CC1)N1CCCC(c2nccn2Cc2ccccn2)C1` (configuration not stated), the INHIBITION is on record as -17.83%. With `Cn1nc2c(cc1=O)CN(Cc1coc(-c3ccc(F)cc3)n1)CC2`, the INHIBITION was -21.39%.

Take `O=C(c1cscn1)N1CCN2C[C@H](OCc3cccnc3)C[C@H]2C1`: the INHIBITION is listed as 50.12%. The figure for `COc1cccc(-n2c(C)cc(C(=O)NCCCC(N)=O)c2C)c1` is 30.29%; for `Cc1noc(CNc2ccccc2C(=O)N2CCCC(O)C2)n1` (configuration not stated) it is 74.11%. The result for `CCNC(=O)C(C)Oc1ccc(N(C)S(C)(=O)=O)cc1` (configuration not stated) reads 33.26%; that for `COc1ccc(CCN(C)C(=O)CN2C(=O)OC[C@@H]2C(C)C)cc1OC`, -4.77%; that for `CCS(=O)(=O)N1CCc2c(CN(C)Cc3ccco3)cncc2C1`, -21.1%. As to `Cc1cc(C(=O)N2CCC3(CCNCC3)CC2)c2cccc(C)c2n1`, the INHIBITION worked out at -26.08%. For the molecule `CC(C)OCCCN(CC(=O)N1CCNCC1)C(=O)c1ccc(F)cc1`, the INHIBITION was determined as -20.36%.

As to `Cc1cc2n(n1)CCN(c1nc(N(C)C)nc3c1CCNC3)C2`, the INHIBITION stood at 15.46%. For the molecule `Cn1cccc1CN1CCC2(CCCN(C(=O)c3cnccn3)C2)C1` (configuration not stated), the INHIBITION came out at -30.12%.

For the molecule `Cc1nn(C)c(C)c1C(C)NCc1ccsc1` (configuration not stated), the INHIBITION is on record as 38.83%. Consider `CCc1nc(CN2CCCN(C(=O)CCc3ccco3)CC2)cs1`, for which the INHIBITION is 44.12%. As to `Cc1ccc(C(=O)N2CCN(C(=O)Nc3ccccn3)CC2)o1`, the INHIBITION turned out to be 60.93%. In the case of `O=S(=O)(Nc1cnn(C2CCOCC2)c1)c1ccc(F)c(F)c1`, the INHIBITION was determined as -38.4%.

With `CCS(=O)(=O)CC(=O)Nc1ccccc1N1CCc2ccccc21`, the INHIBITION is reported as 6.07%. For the molecule `COc1ccc(N2CCC(N(C)C(C)C(=O)N(C)C)CC2)cc1` (configuration not stated), the INHIBITION is given as -2.89%. As to `CCCc1noc(CCC(=O)N2CCN(C)CC2c2ccccc2)n1` (configuration not stated), the INHIBITION is reported as 35.56%. Turning to `Cc1cnn(CC2CCCCN2C(=O)c2ccccc2-n2cccn2)c1` (configuration not stated), the INHIBITION is 37.68%.

With `CC(C)COC1CC2(CCN(Cc3nccn3C)CC2)C1`, the INHIBITION worked out at 58.93%.

`CCCc1cc(=O)[nH]c(-c2cccc(CN3CCN4CCCC4C3)c2)n1` (configuration not stated): the INHIBITION was -19.98%. With `COCCN1C(=O)[C@@H]2CC[C@H]1CN(Cc1nnc(C3CC3)o1)C2`, the INHIBITION is given as 29.18%. Regarding `CCCS(=O)(=O)N1C[C@@H]2C[C@H](C(=O)N3CCCC3)[C@H](C1)O2`, the INHIBITION is recorded as 22.71%. The figure for `CC(=O)N1CCS(=O)(=O)[C@@H]2CCN(CC(C)C)CC[C@@H]21` is 60%; for `O=C(COC[C@]12COC[C@H]1CN(C1CCC1)C2)N1CCCC1` it is -37.65%.

On to `COCCN1C(=O)CC[C@@H]2[C@H]1CCN2Cc1ccc(C)s1`, for which the INHIBITION is reported as 10.17%.

As to `CN(CCOc1cccc(F)c1)Cc1nc2c(cnn2C)c(=O)[nH]1`, the INHIBITION is 47.87%.

`CN(CC(N)=O)Cc1ccc(F)cc1Cl`: the INHIBITION is recorded as -6.61%. As for `COCC(C)Nc1ccc(-c2nc(Cc3ccc(F)cc3)no2)cn1` (configuration not stated), the INHIBITION worked out at 31.51%. As for `Cc1cnn(CC2CCCCN2C(=O)c2ccc(NC3CC3)nc2)c1` (configuration not stated), the INHIBITION is recorded as 14.53%. As for `O=c1ccc(-c2cccs2)nn1CN1CCOC(c2ccccc2)C1` (configuration not stated), the INHIBITION is recorded as -30.87%.

With `O=C(CC1CC1)N1C[C@@H]2CN(c3ccccc3)C(=O)[C@@H]2C1`, the INHIBITION was 28.2%. For `O=C(Nc1cc(C(F)(F)F)c[nH]c1=O)C1CCCNC1` (configuration not stated), the INHIBITION is given as -50.41%.

Consider `Cc1cc(C(=O)N2CCc3nc(C4CCCCN4)ncc3C2)cs1` (configuration not stated), for which the INHIBITION was 12.8%. For `O=C(NCCn1cccn1)c1ccn(-c2cccc(F)c2)n1`, the INHIBITION worked out at 64.16%. For `c1ccc2nc(CN3CCCC3c3noc(C4CC4)n3)ccc2c1` (configuration not stated), the INHIBITION turned out to be 0.74%. On to `O=C(NCC1CC1)[C@H]1C[C@@H]2CCN(CCc3ccccc3)C[C@H]2O1`, for which the INHIBITION was 25.4%. Consider `O=C(NCc1cn2cccnc2n1)C1CC(=O)N(Cc2cccnc2)C1` (configuration not stated), for which the INHIBITION amounted to -23.46%. The result for `CC(C)c1nc(C2CCCN2Cc2ccncc2Cl)no1` (configuration not stated) reads 60.09%. With `COc1ccc(C(=O)N2CCCC2c2cnn(C)c2)cn1` (configuration not stated), the INHIBITION amounted to 80.46%. With `Cc1ccc(N2CC[C@H]3O[C@@H](C(=O)NCc4ccco4)CC[C@H]32)nn1`, the INHIBITION is recorded as 4.64%. On to `Cc1csc(N2CCCN(C(=O)c3c(C)oc(C)c3C)CC2)n1`, for which the INHIBITION is listed as -1.5%. As to `COC(=O)c1cc2n(n1)CCCN(C(=O)Cc1c[nH]c3ccccc13)C2`, the INHIBITION is given as 19.27%. With `CN(Cc1ccco1)Cc1cnc2n1CCN(S(C)(=O)=O)CC2`, the INHIBITION was 9.1%. The result for `Cn1ncc(N2CCOC(CCNC(=O)NC(C)(C)C)C2)cc1=O` (configuration not stated) reads 39.32%; that for `Cc1cc(Cc2ccccc2F)cc(C2CCCNC2)n1` (configuration not stated), 4.91%.

With `Fc1cccc(CN2CCC(c3cc4ncccc4cn3)CC2)c1F`, the INHIBITION was -27.12%.

In the case of `COc1ccc2c(c1)C1(CCN(Cc3cccnc3)CC1)N(C)CC2`, the INHIBITION worked out at 64.92%. For the molecule `CS(=O)(=O)c1cn[nH]c1C1CCCCN1C(=O)c1cnccn1` (configuration not stated), the INHIBITION is reported as 17.39%. For `CCc1nsc(N2CCCN(C(=O)c3ccc(CC)o3)CC2)n1`, the INHIBITION is on record as -2.93%. The figure for `COCCN(C)C(=O)Cn1cccc(OC)c1=O` is -14.84%; for `Cc1cccc2nc(CSCC(=O)Nc3nnc(C(C)C)s3)cc(=O)n12` it is 52.21%. For `CCC[C@H]1CN(Cc2cc(C#N)n(C)c2C)C[C@@H]1N(C)C`, the INHIBITION amounted to 51.4%. For the molecule `CC(C)Oc1cccc(C(O)CNC(=O)CCc2ccncc2)c1` (configuration not stated), the INHIBITION is -32.28%. Take `Nc1no[n+]([O-])c1C(=O)NCc1ccccn1`: the INHIBITION is -18.45%.

With `CCOc1cc(NC(=O)N(C)Cc2ncnn2C)ccc1C`, the INHIBITION was 31.51%. The figure for `CN(C)CCCN1CC2(CCN(C(=O)C3(C)CCCCO3)CC2)OC1=O` (configuration not stated) is -64.97%; for `CC(c1ccco1)N(C(=O)NCc1ccon1)C1CC1` (configuration not stated) it is 1.88%; for `COc1ccc2c(c1)CN(Cc1ccco1)C(=O)CCN2CC(C)(C)O` it is -35.52%.

As for `Cc1cncc(NCc2ccccc2N2CCOCC2)c1`, the INHIBITION is 11.88%. Take `CCOCC(=O)N1C[C@@H]2COC[C@H](c3nc(C)no3)[C@@H]2C1`: the INHIBITION came to 64.16%. The figure for `CSCC(=O)N(C)Cc1cnn(-c2ccc(F)cc2)c1` is -9.65%; for `CCc1ccc2c(c1)C(CCNC(=O)Cc1ccc(F)cc1)C(=O)N2` (configuration not stated) it is 33.22%; for `COC(=O)C1CCCN1CC(=O)NCc1ccc(OCC(N)=O)cc1` (configuration not stated) it is -6.33%. The result for `CCCN1CCC(c2nc3ccc(-c4ccccc4)cn3n2)CC1` reads 13.16%; that for `COCCC(C)NS(=O)(=O)c1ccc(C)c(N(C)C)c1` (configuration not stated), 52.6%.

`Cc1ccccc1CN(C)C(=O)CN1CCOC(Cn2cncn2)C1` (configuration not stated): the INHIBITION is given as 2.07%.

Turning to `Cn1cccc1CCC(=O)N1CCC2(CC1)c1ccccc1CC2O` (configuration not stated), the INHIBITION is -57.12%.

On to `CCc1sc(-c2nnc(CNC(C)Cn3cc(C)cn3)o2)cc1C` (configuration not stated), for which the INHIBITION came out at -11.19%. The figure for `CCS(=O)(=O)Nc1ccc2[nH]c(C3CCC3)nc2c1` is 74.44%.

`O=S(=O)(N1CCOCC1)N1CCC(Oc2cnccn2)CC1`: the INHIBITION was -7.91%.

Turning to `Cc1n[nH]c(C)c1CCCNCc1cn(CCC(N)=O)c2ccccc12`, the INHIBITION was 42.2%. As to `CCOCC1CN(c2ccc(C)nn2)Cc2nn(CC)cc21` (configuration not stated), the INHIBITION is recorded as -3.19%. The figure for `COC1CCN(S(=O)(=O)N2CCCC2c2ccco2)CC1` (configuration not stated) is 36.28%. With `COc1cc(C2c3c(n[nH]c3C)N=C3COC(=O)C32)cc2c1OCO2` (configuration not stated), the INHIBITION worked out at -41.64%.

As for `Cn1nc(Br)c2c(NCCS(N)(=O)=O)ncnc21`, the INHIBITION came to 20.21%.

Turning to `O=C(NCc1cc[nH]n1)NCC(c1ccco1)N1CCCC1` (configuration not stated), the INHIBITION is -4.1%. On to `CN(C)C(CNCc1nc(-c2ccsc2)no1)c1ccsc1` (configuration not stated), for which the INHIBITION was 6.82%.

As for `Cn1c(C(F)(F)F)nn(CCNC(=O)Nc2ccccc2F)c1=O`, the INHIBITION was 37.87%. The result for `c1coc(CN2CCn3c(CN4CCOCC4)nnc3C2)c1` reads 8.99%; that for `COc1cc(CN2CCC(COCc3ccccc3)CC2)cc(OC)c1`, 55.25%; that for `CCOc1cc2c(cc1CNC(Cc1cccs1)c1nccs1)OCO2` (configuration not stated), -52.9%.

On to `Cc1noc(C)c1CN(C)C(=O)Cn1c(=O)n(C)c2ccccc21`, for which the INHIBITION was -43.5%.
